# Screens: PubChem, The Scripps Research Institute Molecular Screening Center
# ssDAF-12 act: activates DAF-12 receptor from parasite S. stercoralis. HEK293 ssDAF-12/GRIP1 lit1-tk-luc reporter, luminescence; % of 3 µM dafachronic acid response. AID 652126. activation, % at 6.8 µM. 1% of 370,000 active;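 active = activation above the mean over all tested compounds plus 3 SD, cut at about 0.9% in these data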
# DAX1 inh-1: blocks DAX1 repression of SF-1 activated StAR promoter | HEK293T StAR-luciferase reporter, SF-1/DAX-1 repression relief | inhibition, % at 6.8 µM | 1.1% of 370,000 active;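 active = inhibition above the mean over all tested compounds plus 3 SD, cut at about 3.6% in these data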;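 note: higher inhibition means more luminescence from relief of DAX-1 repression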
# DAX1 inh-2: inhibits human nuclear receptor DAX1. HEK293 Gal4-DAX1 luciferase reporter, luminescence. inhibition, % at 6.75 µM. 0.99% of 340,000 active. AID 504766;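 active = inhibition above the mean over all tested compounds plus 3 SD, cut at about 4.2% in these data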;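 note: inhibition shows as a rise in luminescence from relieved DAX1 repression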
# Target sequence (P51843 207-470 limits assumed): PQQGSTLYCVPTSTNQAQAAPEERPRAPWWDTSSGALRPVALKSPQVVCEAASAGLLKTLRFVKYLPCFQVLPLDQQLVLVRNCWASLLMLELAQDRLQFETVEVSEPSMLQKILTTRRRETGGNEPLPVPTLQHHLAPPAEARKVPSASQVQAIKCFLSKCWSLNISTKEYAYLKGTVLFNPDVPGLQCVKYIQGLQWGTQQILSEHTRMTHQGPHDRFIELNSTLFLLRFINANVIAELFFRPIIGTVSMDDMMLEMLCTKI
# hgDAF-12 ag: activates the H. glycines DAF-12 receptor ligand-binding domain; HEK293 GAL4-hgDAF12 UAS-luciferase reporter, agonist luminescence; normalized to butyrate control; activation, % at 6.8 µM; 1.8% of 370,000 active; AID 687014;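 active = activation above a cutoff set at the mean of all screened compounds plus 3 SD, cut at about 10% in these data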
# hcDAF12 agonist: activators of H. contortus DAF-12 nuclear receptor | 1.4% of 370,000 active | HEK293 hcDAF-12 lit1-tk-luc reporter, luminescence; 0% DMSO, 100% Δ7-dafachronic acid | activation, % at 6.8 µM | AID 652067;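 active = activation above the mean of all tested compounds plus 3 SD, cut at about 5.5% in these data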
# SMARCA2 activ: increases SMARCA2 function in MMTV reporter cells; MG213 cells, MMTV-luciferase reporter, dexamethasone, overnight; activation, % at 9.1 µM; 1% of 370,000 active; AID 652017; in the data active = activation above about 7.8%
# Hits are given with their value; - = inactive; . = no result given; ! = not confirmed by another sample. A selection: hits, their analogues and other compounds. The true share with any hit is near 4.8%.
SMILES,ssDAF-12 act,DAX1 inh-1,DAX1 inh-2,hgDAF-12 ag,hcDAF12 agonist,SMARCA2 activ
CC(C)C(=O)Nc1cccc(C(=O)Nc2nnc(C(C)C)s2)c1,-,-,-,-,-,-
Cc1cc(C2=NNC(=Nc3ccccc3)SC2)c(C)n1C,-,-,5.4,-,-,-
Cc1ccccc1N1C(=O)c2cccc([N+](=O)[O-])c2C1=O,-,-,-,-,-,-
CCCC(=O)Nc1ccc(N2CCN(S(C)(=O)=O)CC2)cc1,-,-,-,-,-,8.4
O=C(COc1ccc2ccccc2c1Br)N1CCCC1,-,3.9,-,-,-,-
CCOC(=O)c1cnc(SCC#N)nc1N,-,-,6.9,-,-,-
Cc1ccc(NC(=O)C(C)N2C(=O)c3ccccc3S2(=O)=O)cc1Cl (stereo not given),-,-,-,-,-,-
CCOC(=O)c1c(S(=O)(=O)NCC(=O)Nc2ccccc2F)c(C)n(C)c1C,-,-,-,-,-,-
Cc1nc2ccc(NC(=S)NC3CCCCC3)cc2nc1C,-,-,6.6,-,-,-
Cc1cc(N/N=C/c2ccccc2Br)nc2ccccc12,-,-,-,-,-,-
CC(C)Cc1cc(C(=O)Nc2ccc(F)cc2F)no1,-,3.9,-,12,-,-
COc1ccc(CCNC(=O)CSc2nc3[nH]ncc3c(=O)n2-c2ccc(C)c(Cl)c2)cc1OC,1.8,-,-,-,-,-
CC(C(=O)N1CCN(c2ccccc2)CC1)N1C(=O)C2CC=CCC2C1=O (stereo not given),-,-,5.0,-,-,-
O=C(Nc1ccccc1C(=O)Nc1nnc(C(F)(F)F)s1)c1ccccc1Cl,-,-,-,-,-,-
CCN(C(=O)CSC1=Nc2ccccc2C2CC=NN12)C1CCS(=O)(=O)C1 (stereo not given),-,-,-,-,5.8,-
c1ccc(CNCCC(Cc2ccccc2)c2ccco2)cc1 (stereo not given),-,-,-,-,-,-
O=C(/C=C/c1c(F)cccc1Cl)Nc1ncccn1,-,-,4.6,-,-,-
COc1cc(CN(C(=O)c2cc3ccccc3oc2=O)C2CCS(=O)(=O)C2)cc(OC)c1OC (stereo not given),-,-,-,-,-,-
COc1cc(NC(=O)COC(=O)CNS(=O)(=O)c2ccc(F)c(F)c2F)cc(OC)c1,-,-,-,-,-,-
Cc1cc2c(cc1C)C(c1ccccc1Br)CC(=O)N2 (stereo not given),-,-,-,-,-,-
Cc1nc2sc(C(=O)NC3CC3)c(N)c2c(C)c1Cl,0.9,-,.,-,-,-
O=C(COc1ccc(C2SCCS2)cc1)NNC(=O)C(Cl)Cl,-,-,5.9,-,-,-
COC(=O)CSc1nc(C)c2c(n1)CCCC2,-,-,4.6,-,-,-
O=C/C(=C\Nc1ccccn1)c1nc2ccccc2o1,-,-,-,-,5.8,-
CC1=C(C(=O)OCc2ccccc2)C(c2ccccc2Br)NC(=O)N1 (stereo not given),-,-,-,-,-,-
SMILES,ssDAF-12 act,DAX1 inh-1,DAX1 inh-2,hgDAF-12 ag,hcDAF12 agonist,SMARCA2 activ
CCCNC(=O)N(C)C[C@@H]1Oc2ncc(Br)cc2C(=O)N([C@H](C)CO)C[C@@H]1C,-,-,-,-,-,-
NNC(=O)c1nc[nH]c1C(=O)Nc1ccccn1,-,-,4.3,-,-,-
COc1ccc(-c2cc3nc[nH]c(=O)c3s2)cc1,-,-,-,11,-,-
CC(C)=CCN1CCN(Cc2c[nH]c3ccccc23)CC1CCO (stereo not given),0.9,-,-,-,-,-
CCc1ccccc1NC(=O)c1ccc(NCCc2ccccc2)c([N+](=O)[O-])c1,-,-,4.4,-,-,-
CCC(=O)Nc1nc(C)c(C(=O)N2CCCCC2)s1,-,-,-,-,-,-
Cc1ccc2nc(-c3ccccc3)nn2c1,-,-,-,-,6.5,-
CC(=O)c1ccc(NC(=O)CN2c3cccc4cccc(c34)S2(=O)=O)cc1,-,-,6.0,-,-,-
COc1ccc(NC(=O)Cc2cccs2)c(OC)c1,-,-,-,10.5,-,-
Cc1ccccc1OCCOc1cccc(/C=N/NC(=O)Cc2nnc(N)s2)c1,-,-,-,12,-,-
CN(C)S(=O)(=O)c1ccc(C(=O)OCCN=C2NS(=O)(=O)c3ccccc32)cc1,-,-,-,-,-,-
